Records with an inconclusive call do not appear. The source made the active and inactive calls. Rule for the calls, unless noted: active = hit-call score of the fitted dose curve at least 0.9, where 1 is the maximum; inactive = score below 0.9.
How the values were obtained:
[1] = ATG_NFI_CIS: Attagene CIS-FACTORIAL HepG2 Assay for human Nuclear Factor I (NFI) (AID 2282989); settings: HepG2 cis-regulatory reporter, NFI response element transcription; actives raise or lower the signal
In short: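 Read-out: reporter mRNA via RT-PCR plus capillary electrophoresis with fluorescence detection. Transiently transfected HepG2 (endogenous TF activity on cis promoters), 24 h compound exposure; gain or loss of signal fitted against DMSO.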

[2] = ATG_NRF2_ARE_CIS: Attagene CIS-FACTORIAL HepG2 Assay for human Nuclear Factor Erythroid 2 Related Factor 2 (NFR2) response to Antioxidant Response Elements (ARE) (AID 2282992); settings: HepG2 Attagene ARE/NRF2 reporter, transcription factor activity; actives raise or lower the signal;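 for AC50: reporter mRNA level measured by RT-PCR and capillary electrophoresis fluorescence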
In short: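 Endogenous transcription factor activity in human liver HepG2 cells is tracked via a cis-element-driven reporter within a multiplexed set. mRNA induction is read by RT-PCR and capillary electrophoresis after 24 h, with DMSO as baseline.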

[3] = ATG_Oct_MLP_CIS: Attagene CIS-FACTORIAL HepG2 Assay for human Octamer-Binding Transcription Factor (Oct) (AID 2282993); settings: HepG2 Attagene cis-factorial Oct reporter, mRNA; actives raise or lower the signal
In short: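 Read-out: reporter mRNA via RT-PCR plus capillary electrophoresis of 6-FAM-labelled fragments. Transiently transfected HepG2, 24 h exposure, endogenous TF activity on cis elements. Gain or loss of signal fitted relative to DMSO.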

[4] = BSK_3C_TissueFactor: BioMAP Diversity Plus: 3C Assay for Tissue Factor Biomarker Activity (AID 2282997); settings: BioMAP 3C HUVEC, tissue factor biomarker readout; actives raise or lower the signal
In short: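 HUVEC, 3C system, 24 h post-dose; Tissue Factor by ELISA; bidirectional fit vs DMSO baseline.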

[5] = BSK_3C_uPAR: BioMAP Diversity Plus: 3C Assay for Urokinase-type plasminogen activator receptor (uPAR) Biomarker Activity (AID 2282998); settings: BioMAP 3C HUVEC, uPAR biomarker ELISA; actives raise or lower the signal
In short: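 HUVEC primary cells; 24 h post-dose; uPAR by ELISA; gain or loss of signal fitted bidirectionally vs DMSO baseline.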

[6] = BSK_3C_VCAM1: BioMAP Diversity Plus: 3C Assay for Vascular cell adhesion molecule 1 (VCAM1) Biomarker Activity (AID 2282999); settings: BioMAP 3C HUVEC, VCAM1 ELISA, cytokine-stimulated; actives raise or lower the signal
In short: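 Vascular primary endothelium (human umbilical vein) was exposed to chemicals and assayed 24 h later. VCAM-1 levels came from ELISA, with DMSO serving as baseline for bidirectional fitting.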

[7] = BSK_4H_Eotaxin3: BioMAP Diversity Plus: 4H Assay for Eotaxin 3 Biomarker Activity (AID 2283000); settings: primary human endothelial cells (HUVEC); actives raise or lower the signal
In short: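 Readout is Eotaxin-3 (CCL26) level by ELISA in primary human umbilical vein endothelial cells harvested 24 h after chemical exposure; activity fitted in both directions against DMSO control.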

[8] = target: human Peroxisome Proliferator-activated Receptor alpha (PPARa), PPARA (gene 5465) (UniProt Q07869); assay: ATG_PPARa_TRANS: Attagene TRANS-FACTORIAL HepG2 Assay for human Peroxisome Proliferator-activated Receptor alpha (PPARa) (AID 2283001; active = hit-call score of the fitted dose curve at least 0.9, where 1 is the maximum)
human Peroxisome Proliferator-activated Receptor alpha (PPARa), PPARA (gene 5465), sequence (Q07869 whole entry, looked up, the tested form may be a part): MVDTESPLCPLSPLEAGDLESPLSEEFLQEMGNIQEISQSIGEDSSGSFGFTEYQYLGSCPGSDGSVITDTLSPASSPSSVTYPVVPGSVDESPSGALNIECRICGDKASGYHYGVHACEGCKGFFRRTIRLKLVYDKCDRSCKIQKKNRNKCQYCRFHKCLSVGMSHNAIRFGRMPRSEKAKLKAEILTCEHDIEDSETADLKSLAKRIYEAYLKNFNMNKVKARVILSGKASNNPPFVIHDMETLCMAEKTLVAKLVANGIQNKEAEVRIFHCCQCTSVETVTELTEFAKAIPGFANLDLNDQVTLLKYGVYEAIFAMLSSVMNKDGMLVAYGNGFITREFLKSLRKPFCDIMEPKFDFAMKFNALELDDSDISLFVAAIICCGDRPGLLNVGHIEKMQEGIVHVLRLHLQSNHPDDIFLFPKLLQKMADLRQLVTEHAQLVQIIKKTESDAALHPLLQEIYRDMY
In short: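 Exposure: 24 h, transiently transfected HepG2 cells. Endpoint: GAL4-UAS reporter mRNA, RT-PCR with capillary electrophoresis fluorescence. Baseline: DMSO; increases fitted.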

[9] = target: human Peroxisome Proliferator-activated Receptor delta (PPARd), PPARD (gene 5467) (UniProt Q03181); assay: ATG_PPARd_TRANS: Attagene TRANS-FACTORIAL HepG2 Assay for human Peroxisome Proliferator-activated Receptor delta (PPARd) (AID 2283002; active = hit-call score of the fitted dose curve at least 0.9, where 1 is the maximum)
human Peroxisome Proliferator-activated Receptor delta (PPARd), PPARD (gene 5467), sequence (Q03181 whole entry, looked up, the tested form may be a part): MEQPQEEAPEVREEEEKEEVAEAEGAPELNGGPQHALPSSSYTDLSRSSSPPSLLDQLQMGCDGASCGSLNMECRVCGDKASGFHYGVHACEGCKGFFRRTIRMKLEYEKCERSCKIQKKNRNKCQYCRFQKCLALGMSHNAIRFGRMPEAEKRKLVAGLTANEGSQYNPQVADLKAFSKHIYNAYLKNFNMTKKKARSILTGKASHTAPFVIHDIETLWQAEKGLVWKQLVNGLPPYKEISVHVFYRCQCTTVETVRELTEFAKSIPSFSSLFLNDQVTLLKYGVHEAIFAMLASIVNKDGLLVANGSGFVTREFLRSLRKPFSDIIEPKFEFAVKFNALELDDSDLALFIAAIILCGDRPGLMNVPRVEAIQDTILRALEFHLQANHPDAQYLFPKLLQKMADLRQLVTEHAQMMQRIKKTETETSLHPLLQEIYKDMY
In short: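 Measured quantity: GAL4-UAS reporter transcript induction in HepG2 after 24 h chemical dosing, with NR-Gal4 chimeras supplied by transient transfection. Detection by RT-PCR and capillary electrophoresis; upward fit against DMSO.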

[10] = read-out: Intercellular Adhesion Molecule 1 (ICAM1), ICAM1 (gene 3383); assay: BSK_3C_ICAM1: BioMAP Diversity Plus: 3C Assay for Intercellular Adhesion Molecule 1 (ICAM1) Biomarker Activity (AID 2283003); settings: primary human endothelial cells (HUVEC); actives raise or lower the signal
In short: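 Using DMSO as baseline, bidirectional curve fitting was applied to ICAM-1 ELISA signals from HUVEC in the 3C system, measured 24 h after compound addition.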

[11] = target: human Retinoic Acid Receptor beta (RARb), RARB (gene 5915) (UniProt P10826); assay: ATG_RARb_TRANS: Attagene TRANS-FACTORIAL HepG2 Assay for human Retinoic Acid Receptor beta (AID 2283004; active = hit-call score of the fitted dose curve at least 0.9, where 1 is the maximum)
human Retinoic Acid Receptor beta (RARb), RARB (gene 5915), sequence (P10826 whole entry, looked up, the tested form may be a part): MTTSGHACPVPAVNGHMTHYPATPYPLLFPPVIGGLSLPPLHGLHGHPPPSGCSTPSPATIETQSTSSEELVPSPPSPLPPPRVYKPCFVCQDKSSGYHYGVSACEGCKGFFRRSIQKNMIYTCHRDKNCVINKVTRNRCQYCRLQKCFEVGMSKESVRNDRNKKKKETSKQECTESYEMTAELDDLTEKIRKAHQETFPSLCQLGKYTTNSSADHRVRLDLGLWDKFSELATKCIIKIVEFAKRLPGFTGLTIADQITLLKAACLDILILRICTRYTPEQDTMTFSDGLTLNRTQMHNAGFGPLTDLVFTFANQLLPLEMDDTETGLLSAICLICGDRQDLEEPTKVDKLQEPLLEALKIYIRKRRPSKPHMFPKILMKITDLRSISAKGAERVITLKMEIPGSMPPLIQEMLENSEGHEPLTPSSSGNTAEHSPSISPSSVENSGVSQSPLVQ
In short: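 Readout is reporter mRNA induction: RNA reverse-transcribed, PCR-amplified, FAM-labelled, HpaI-cut and resolved by capillary electrophoresis. Transiently transfected HepG2 cells carrying exogenous NR–Gal4 chimeras were dosed for 24 h; activity fitted upward relative to DMSO.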

[12] = BSK_3C_Proliferation: Cell Proliferation Assessment in the BioMAP Diversity Plus: 3C Assay (AID 2283006); settings: primary human endothelial cells (HUVEC);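 for AC50: potency may reflect either rise or fall in cell number versus DMSO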
In short: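 Measured here: sulforhodamine B (0.1%) staining of TCA-fixed sub-confluent umbilical vein endothelial cultures 48 h post-dosing, absorbance 560 nm. DMSO served as negative control and baseline; both signal gain and loss were modelled.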

[13] = target: Peroxisome proliferator-activated receptor gamma (Homo sapiens) (UniProt P37231); assay: ATG_PPARg_TRANS: Attagene TRANS-FACTORIAL HepG2 Assay for human Peroxisome Proliferator-activated Receptor-gamma (PPARg) (AID 2283007; active = hit-call score of the fitted dose curve at least 0.9, where 1 is the maximum)
Peroxisome proliferator-activated receptor gamma (Homo sapiens), sequence (P37231 whole entry, looked up, the tested form may be a part): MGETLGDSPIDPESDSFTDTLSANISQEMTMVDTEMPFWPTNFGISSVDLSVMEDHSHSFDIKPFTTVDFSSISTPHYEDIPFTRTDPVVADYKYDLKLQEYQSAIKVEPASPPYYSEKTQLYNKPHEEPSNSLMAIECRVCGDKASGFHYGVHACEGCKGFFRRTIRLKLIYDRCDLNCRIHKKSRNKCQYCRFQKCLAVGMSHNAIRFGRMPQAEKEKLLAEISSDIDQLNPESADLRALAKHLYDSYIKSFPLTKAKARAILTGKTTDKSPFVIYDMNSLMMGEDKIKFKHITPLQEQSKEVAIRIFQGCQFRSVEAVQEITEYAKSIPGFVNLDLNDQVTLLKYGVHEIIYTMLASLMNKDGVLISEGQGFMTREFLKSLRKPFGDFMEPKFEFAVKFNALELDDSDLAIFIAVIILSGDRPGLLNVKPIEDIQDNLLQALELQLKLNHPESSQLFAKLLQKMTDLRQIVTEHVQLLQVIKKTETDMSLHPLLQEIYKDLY
In short: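 Read-out: reporter mRNA induction, detected by fluorescence after RT-PCR and capillary electrophoresis. Transiently transfected human HepG2 liver cells carrying a chimeric NR-Gal4 construct were dosed for 24 h; activity was fitted upward relative to DMSO.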

[14] = target: Cellular tumor antigen p53 (Homo sapiens) (UniProt P04637); assay: ATG_p53_CIS: Attagene CIS-FACTORIAL HepG2 Assay for human p53 Transcription Factor (AID 2282994); settings: HepG2 p53 cis-element reporter, Attagene mRNA; actives raise or lower the signal
Cellular tumor antigen p53 (Homo sapiens), sequence (P04637 whole entry, looked up, the tested form may be a part): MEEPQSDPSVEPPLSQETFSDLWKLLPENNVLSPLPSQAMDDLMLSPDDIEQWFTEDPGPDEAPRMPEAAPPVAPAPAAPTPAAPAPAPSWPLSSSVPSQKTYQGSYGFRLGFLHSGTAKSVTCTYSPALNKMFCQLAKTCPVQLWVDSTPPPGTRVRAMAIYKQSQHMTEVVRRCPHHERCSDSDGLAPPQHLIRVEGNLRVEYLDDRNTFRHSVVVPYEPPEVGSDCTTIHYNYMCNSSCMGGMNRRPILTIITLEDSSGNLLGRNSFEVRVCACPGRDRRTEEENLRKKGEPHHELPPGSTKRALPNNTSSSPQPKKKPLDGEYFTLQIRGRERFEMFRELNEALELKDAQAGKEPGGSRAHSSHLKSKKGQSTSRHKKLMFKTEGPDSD
In short: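 Steps: transfect HepG2 with multiplexed cis reporter constructs; dose chemicals 24 h; extract RNA, reverse-transcribe, PCR-amplify reporter sequences; FAM-label, HpaI-digest, resolve fragments by CE. Activity fitted both directions relative to DMSO.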

[15] = target: human RAR-related Orphan Receptor beta (RORb), RORB (gene 6096) (UniProt Q92753); assay: ATG_RORb_TRANS: Attagene TRANS-FACTORIAL HepG2 Assay for human RAR-related Orphan Receptor beta (RORb) (AID 2283010; active = hit-call score of the fitted dose curve at least 0.9, where 1 is the maximum)
human RAR-related Orphan Receptor beta (RORb), RORB (gene 6096), sequence (Q92753 whole entry, looked up, the tested form may be a part): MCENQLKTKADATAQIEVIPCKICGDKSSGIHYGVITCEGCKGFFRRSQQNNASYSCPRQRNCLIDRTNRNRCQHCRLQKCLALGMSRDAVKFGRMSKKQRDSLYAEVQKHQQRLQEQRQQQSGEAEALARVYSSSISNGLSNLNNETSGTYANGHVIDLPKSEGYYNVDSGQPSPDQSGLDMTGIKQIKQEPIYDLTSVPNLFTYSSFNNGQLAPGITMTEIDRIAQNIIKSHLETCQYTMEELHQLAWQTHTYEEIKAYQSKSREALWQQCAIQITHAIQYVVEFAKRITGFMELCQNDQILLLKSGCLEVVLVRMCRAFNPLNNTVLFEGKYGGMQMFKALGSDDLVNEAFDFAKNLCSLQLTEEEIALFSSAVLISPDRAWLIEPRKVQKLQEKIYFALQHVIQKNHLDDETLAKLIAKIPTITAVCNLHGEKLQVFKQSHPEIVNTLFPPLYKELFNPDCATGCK
In short: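 Multiplexed transcription-factor reporter assay: HepG2 cells transiently carrying NR-Gal4/GAL4-UAS constructs, 24 h treatment, mRNA quantified by RT-PCR plus capillary electrophoresis fluorescence; activity scored as induction over DMSO.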

[16] = ATG_NF_kB_CIS: Attagene CIS-FACTORIAL HepG2 Assay for human Nuclear Factor Kappa B (NF-kB) (AID 2282991); settings: HepG2 Attagene cis-factorial NF-kB reporter mRNA; actives raise or lower the signal
In short: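 Read-out: reporter transcript levels quantified by RT-PCR plus capillary electrophoresis of 6-FAM-labelled, HpaI-cut fragments. Transfected HepG2 cells, 24 h compound exposure, endogenous NF-kB-driven cis element; gain or loss scored versus DMSO.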

[17] = target: Nuclear receptor subfamily 1 group I member 2 (Homo sapiens) (UniProt O75469); assay: ATG_PXR_TRANS: Attagene TRANS-FACTORIAL HepG2 Assay for human Pregnane X Receptor (PXR) (AID 2283008; active = hit-call score of the fitted dose curve at least 0.9, where 1 is the maximum)
Nuclear receptor subfamily 1 group I member 2 (Homo sapiens), sequence (O75469 whole entry, looked up, the tested form may be a part): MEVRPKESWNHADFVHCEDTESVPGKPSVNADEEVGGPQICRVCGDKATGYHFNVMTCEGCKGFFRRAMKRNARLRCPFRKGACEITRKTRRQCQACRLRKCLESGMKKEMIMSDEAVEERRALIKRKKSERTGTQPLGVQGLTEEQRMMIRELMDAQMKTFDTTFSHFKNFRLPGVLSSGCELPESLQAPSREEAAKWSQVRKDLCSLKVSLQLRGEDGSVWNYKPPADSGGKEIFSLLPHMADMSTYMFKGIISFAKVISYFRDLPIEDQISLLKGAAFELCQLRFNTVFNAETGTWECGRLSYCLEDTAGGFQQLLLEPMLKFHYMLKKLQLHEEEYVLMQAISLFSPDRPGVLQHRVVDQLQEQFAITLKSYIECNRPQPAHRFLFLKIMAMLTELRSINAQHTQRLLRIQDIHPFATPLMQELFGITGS
In short: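 HepG2 transfected (FuGene 6) with GAL4-UAS reporter units + PXR-Gal4 chimera; dosed 24 h. Total RNA → oligo(dT) RT → PCR → 6-FAM primer extension → HpaI cut → CE. Gain-of-signal vs DMSO.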

[18] = target: Retinoic acid receptor alpha (Homo sapiens) (UniProt P10276); assay: ATG_RARa_TRANS: Attagene TRANS-FACTORIAL HepG2 Assay for human Retinoic Acid Receptor alpha (RARa) (AID 2283005; active = hit-call score of the fitted dose curve at least 0.9, where 1 is the maximum)
Retinoic acid receptor alpha (Homo sapiens), sequence (P10276 whole entry, looked up, the tested form may be a part): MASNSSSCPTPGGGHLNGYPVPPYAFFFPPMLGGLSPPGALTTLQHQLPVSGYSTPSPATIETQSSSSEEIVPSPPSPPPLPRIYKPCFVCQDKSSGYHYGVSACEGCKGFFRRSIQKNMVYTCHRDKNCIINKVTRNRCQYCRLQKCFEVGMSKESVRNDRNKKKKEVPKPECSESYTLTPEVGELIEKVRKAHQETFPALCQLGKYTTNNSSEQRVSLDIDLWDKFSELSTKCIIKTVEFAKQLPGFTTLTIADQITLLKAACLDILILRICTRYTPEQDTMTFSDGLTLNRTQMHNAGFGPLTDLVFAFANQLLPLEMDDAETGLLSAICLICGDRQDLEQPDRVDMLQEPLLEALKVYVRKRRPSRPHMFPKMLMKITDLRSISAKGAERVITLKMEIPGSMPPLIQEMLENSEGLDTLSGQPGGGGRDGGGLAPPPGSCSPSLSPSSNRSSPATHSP
In short: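 HepG2 cells transiently transfected with multiple reporter units expressing chimeric RARα-GAL4 fusion, with GAL4-UAS-driven reporters. After 24 h compound exposure, reporter mRNA induction quantified by RT-PCR and capillary electrophoresis with fluorescent labeling; gain-of-signal fitted relative to DMSO control.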

[19] = target: human Retinoic Acid Receptor gamma (RARg), RARG (gene 5916) (UniProt P13631); assay: ATG_RARg_TRANS: Attagene TRANS-FACTORIAL HepG2 Assay for human Retinoic Acid Receptor gamma (RARg) (AID 2283009; active = hit-call score of the fitted dose curve at least 0.9, where 1 is the maximum)
human Retinoic Acid Receptor gamma (RARg), RARG (gene 5916), sequence (P13631 whole entry, looked up, the tested form may be a part): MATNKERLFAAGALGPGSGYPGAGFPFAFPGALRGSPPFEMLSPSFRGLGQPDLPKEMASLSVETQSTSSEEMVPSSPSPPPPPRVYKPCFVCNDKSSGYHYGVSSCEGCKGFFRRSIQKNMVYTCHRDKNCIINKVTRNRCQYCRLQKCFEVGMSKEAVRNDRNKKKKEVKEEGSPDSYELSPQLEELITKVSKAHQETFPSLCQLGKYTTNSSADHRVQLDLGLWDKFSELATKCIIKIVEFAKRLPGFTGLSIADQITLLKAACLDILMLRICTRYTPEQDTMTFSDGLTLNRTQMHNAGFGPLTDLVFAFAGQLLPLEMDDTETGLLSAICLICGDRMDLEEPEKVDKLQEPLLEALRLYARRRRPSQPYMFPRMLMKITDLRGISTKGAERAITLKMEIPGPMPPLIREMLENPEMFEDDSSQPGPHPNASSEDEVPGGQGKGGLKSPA
In short: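 Gain-of-signal relative to DMSO is reported from fluorescent capillary electrophoresis of RT-PCR reporter products. These came from HepG2 cells expressing transfected RARg-GAL4 chimeras with UAS reporters, harvested 24 h after dosing.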

Measured: AC50

O=C(Oc1ccccc1)c1cccc(C(=O)Oc2ccccc2)c1
active: [12] 15.2 µM | [13] 60.4 µM
not listed: [14] | [15] | [16] | [17] | [18] | [19]
inactive: all other assays above

O=C1O[C@H]([C@H](O)CO)C(O)=C1O
not listed: [8] | [9] | [11] | [13] | [16] | [17] | [18] | [19]
inactive: all other assays above

C=CCCCCCCCCCCCC
not listed: [8] | [11] | [15] | [18] | [19]
inactive: all other assays above

CC(C)COC(=O)CCCCC(=O)OCC(C)C
not listed: [9] | [14] | [15]
inactive: all other assays above

CC(COCC(C)OC(=O)c1ccccc1)OC(=O)c1ccccc1 (stereo unspecified)
not listed: [9] | [11] | [14] | [15] | [16]
inactive: all other assays above

CC(N)=O
not listed: [9] | [11] | [14] | [15] | [16] | [17] | [18] | [19]
inactive: all other assays above

S=c1[nH]c2ccccc2s1
active: [2] 54.9 µM | [3] 100 µM | [13] 9.31 µM | [17] 31.5 µM
not listed: [9] | [11] | [15] | [16] | [18] | [19]
inactive: all other assays above

NC(=Nc1ccccc1)Nc1ccccc1
active: [2] 5.38 µM | [3] 43.9 µM | [14] 6.23 µM | [7] 6.06 µM
not listed: [11] | [15] | [16] | [18] | [19]
inactive: all other assays above
